According to PubChem BioAssay (NCI):
This is part of a sample that, as a whole, favours compounds with a hit. Of some 83,000 tested, about 20% had one in any assay.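 Assay: single dose, 48 h. Readout: percent growth (0 = no net growth; negative = cell death). Active: <10.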 A number with no mark means an inactive call. The source made the active and inactive calls.

Assays:
Test in all cases: NCI-60 one-dose screen, 48 h (100 = growth as untreated, 0 = no growth, -100 = all killed)
Conditions in all cases: 10 µM unless noted
[1] = test system: EKVX NSCLC
[2] = test system: SN12C renal
[3] = test system: UO-31 renal
[4] = test system: TK-10 renal
[5] = test system: ACHN renal
[6] = test system: CAKI-1 renal
[7] = test system: A498 renal
[8] = test system: CCRF-CEM leukemia
[9] = test system: MOLT-4 leukemia
[10] = test system: SR leukemia

SMILES	growth [1]	growth [2]	growth [3]	growth [4]	growth [5]	growth [6]	growth [7]	growth [8]	growth [9]	growth [10]
Brc1ccc(Oc2ccc(Nc3ncnc4onc(-c5ccccc5)c34)cc2)cc1	105%	94.8%	73%	110%	105%	91.8%	82.4%	97.3%	94%	94.2%
NCCNc1nc2ccccc2c2c(=O)c3cc(F)cc(Cl)c3sc12	-68.5% (active)	-83.7% (active)	-93.7% (active)	-30.6% (active)	-94.7% (active)	-96.3% (active)	46.9%	-28.1% (active)	29.1%	-27.7% (active)
Clc1ccc(COc2ccc(Nc3ncnc4onc(-c5ccccc5)c34)cc2)cc1	95.6%	87.8%	90.5%	91.4%	41.7%	84.6%	69.2%	73.2%	85.9%	43.8%
COC(=O)/C(CCC=C(C)C)=C1\[C@@H](OC(C)=O)C[C@@]2(C)[C@H]1CC(=O)N[C@H]1[C@@]3(C)CCNC(=O)[C@@H](C)[C@@H]3CC[C@@]12C	98%	98.9%	81.9%	99.5%	101%	95.5%	109%	104%	99.5%	103%
CCCCC1CCc2cccc3c(SCC(=O)N(C)c4ccc(Cl)cc4)cc[n+]1c23 (stereo not given)	125%	104%	103%	109%	105%	99.1%	114%	108%	98.7%	101%
CC/C=C\C[C@H](O)C/C=C1/C(=O)C=C[C@@H]1C/C=C\CCCC(=O)OCCS(=O)(=O)c1ccccc1	104%	37.3%	70.4%	104%	86.3%	65.4%	115%	5.02% (active)	8.02% (active)	8.55% (active)
CCOC(=O)c1c2c(c(C)n1Cc1ccc(OC)cc1)-c1oncc1CC2	94.3%	175%	65.3%	102%	91.3%	70.6%	91.9%	93.3%	85.3%	85.4%
COc1cc(/C(C#N)=C/c2nc3c(N4CCOCC4)nc(Cl)nc3n2C)cc(OC)c1OC	35.2%	14.9%	-1.84% (active)	50.5%	13.7%	6.49% (active)	-28.1% (active)	14.4%	9.93% (active)	27.9%
CC(C)c1ccc(S(=O)(=O)NC(=O)NC2CCCC2)cc1	98.1%	97.1%	95.4%	101%	103%	96.7%	102%	98%	94.6%	95.6%
CNCCNc1nc2ccccc2c2c(=O)c3cccc(OC)c3sc12	22.8%	45.2%	24.9%	44.1%	12.5%	36.1%	3.67% (active)	12.2%	0.177% (active)	-1.21% (active)
CCOC(=O)c1sc(-c2ccc(OS(=O)(=O)c3ccccc3[N+](=O)[O-])c(C=O)c2)nc1C	92.3%	3.63% (active)	57.1%	85.5%	101%	38.8%	-84.6% (active)	12.1%	9.88% (active)	9.06% (active)
O=c1c2cc(F)ccc2sc2c(NCCN3CCCC3)nc3ccccc3c12	66.2%	70.4%	45.3%	64.8%	35.6%	62.8%	26%	33.5%	5.14% (active)	16.7%
O=C(/C=C/c1ccc(Cl)cc1)c1ccc(Nc2nc(NCCO)nc(Nc3ccc(Cl)cc3)n2)cc1	59.1%	83.1%	57.3%	94.2%	57.2%	67.3%	79.5%	47.2%	46.1%	23.2%
Cc1ccccc1CNC(=O)C1CN(c2ccc(Cl)cc2)N(c2ccc(Cl)cc2)C1=O (stereo not given)	91.8%	90.8%	64.1%	91.3%	87.4%	71.6%	86.2%	84.3%	81.1%	59.8%
O=C1/C(=C\c2ccc[nH]2)c2ccccc2N1c1ccccc1	47.7%	89.1%	93.2%	102%	92.2%	92%	101%	99.2%	102%	139%
COc1cc(/C=C2\CCC/C(=C\c3cc(CN4CCOCC4)c(O)c(OC)c3)C2=O)cc(CN2CCOCC2)c1O	54.3%	29.3%	52.6%	53.8%	25.1%	46.1%	58.6%	14.8%	11%	38%
COc1cc(C=C2C(=O)N(C)C(=O)N(C)C2=O)cc(CN2CCCCC2)c1O	104%	94%	75.4%	103%	95.9%	92.4%	98.7%	109%	98.2%	94.4%
CC(C)CCOc1ccc(-c2n[nH]c(C(F)(F)F)c2-c2cncc(C#N)c2)c(O)c1	3.52% (active)	3.81% (active)	3.89% (active)	11.4%	8.84% (active)	9.47% (active)	-25.5% (active)	6.67% (active)	23%	33.7%
O=C(/C=C/c1ccccc1)c1ccc(Nc2nc(NCCO)nc(Nc3ccc(Cl)cc3)n2)cc1	74.2%	94.1%	66.7%	98.5%	74.1%	79.2%	88.9%	60.6%	74.3%	23.1%
Nc1cccc(Nc2cc(S(=O)(=O)O)c(N)c3c2C(=O)c2ccccc2C3=O)c1	85.1%	99%	110%	107%	96.3%	92.8%	102%	101%	103%	115%
CCN1C(=O)N(CC)C2C1NC(=S)N2/N=C/C=C/c1ccccc1OC (stereo not given)	30.9%	26%	46.3%	55.2%	22.9%	28.4%	-4.32% (active)	13.8%	15.7%	12%
COc1cc(/C=C/C(=O)c2ccc(Nc3nc(NCCO)nc(N4CCOCC4)n3)cc2)cc(OC)c1OC	21.7%	16.3%	25.4%	35.3%	23.3%	23.6%	2.25% (active)	3.64% (active)	0.216% (active)	17.4%
Cn1nc(C(F)(F)F)c(-c2ccc(Cl)c(C(F)(F)F)c2)c1-c1ccc(OCc2ccc(Cl)cc2)cc1O	12.8%	6.24% (active)	-6.34% (active)	0.361% (active)	5.21% (active)	19.8%	5.29% (active)	9.89% (active)	12.3%	25.1%
O=C(Cn1cc(COc2ncnc3c2cnn3-c2ccccc2)nn1)Nc1cccc2ccccc12	85.5%	96.8%	99.8%	108%	91%	90.6%	88.8%	96.6%	94.8%	101%
O=C(/C=C/c1cccc(Cl)c1)OCc1ccc2cc1OCC#C/C=C\C#CCO2	115%	95.7%	80.2%	122%	99.4%	101%	76.7%	84%	73.2%	63%
CC(=O)c1ccc(Nc2nc(NCCO)nc(Nc3ccc(Cl)cc3)n2)cc1	80.2%	95.8%	81.3%	108%	87.8%	92.1%	72.9%	89.4%	83.9%	64.7%
COc1cc2nc(-c3cnc(N(C)C)nc3)nc(NC3CCN(Cc4ccccc4)CC3)c2cc1OC	-71.2% (active)	-87.2% (active)	-81.2% (active)	-98.6% (active)	-100% (active)	-90.9% (active)	43.2%	-31.3% (active)	-16.5% (active)	4.28% (active)
